Results on 40 compounds are retold here after PubChem BioAssay.

SMILES strings stand for the structures. Activity calls are given as the source filed them.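 Rule for the calls: active = mean inhibition over 43.08%, the solvent-only control mean plus 3 SD; inactive = the rest.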

The test deals with Nuclear receptor coactivator 3 (Homo sapiens) (UniProt Q9Y6Q9). As to the kind of experiment: NCOA3 GAL4-fusion reporter inhibition – cell-based, luminescence, quadruplicate, confirmation (AID 588792).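 Note: 0% = DMSO treated cells and 100% = gossypol at 36 µM.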 To be noted: HEK293 GAL4-SRC3 luciferase reporter, at 3.6 µM, stronger effect = higher value. Background: A reporter such as luciferase makes a cellular process visible.
Nuclear receptor coactivator 3 (Homo sapiens), sequence (Q9Y6Q9 whole entry, looked up, the tested form may be a part): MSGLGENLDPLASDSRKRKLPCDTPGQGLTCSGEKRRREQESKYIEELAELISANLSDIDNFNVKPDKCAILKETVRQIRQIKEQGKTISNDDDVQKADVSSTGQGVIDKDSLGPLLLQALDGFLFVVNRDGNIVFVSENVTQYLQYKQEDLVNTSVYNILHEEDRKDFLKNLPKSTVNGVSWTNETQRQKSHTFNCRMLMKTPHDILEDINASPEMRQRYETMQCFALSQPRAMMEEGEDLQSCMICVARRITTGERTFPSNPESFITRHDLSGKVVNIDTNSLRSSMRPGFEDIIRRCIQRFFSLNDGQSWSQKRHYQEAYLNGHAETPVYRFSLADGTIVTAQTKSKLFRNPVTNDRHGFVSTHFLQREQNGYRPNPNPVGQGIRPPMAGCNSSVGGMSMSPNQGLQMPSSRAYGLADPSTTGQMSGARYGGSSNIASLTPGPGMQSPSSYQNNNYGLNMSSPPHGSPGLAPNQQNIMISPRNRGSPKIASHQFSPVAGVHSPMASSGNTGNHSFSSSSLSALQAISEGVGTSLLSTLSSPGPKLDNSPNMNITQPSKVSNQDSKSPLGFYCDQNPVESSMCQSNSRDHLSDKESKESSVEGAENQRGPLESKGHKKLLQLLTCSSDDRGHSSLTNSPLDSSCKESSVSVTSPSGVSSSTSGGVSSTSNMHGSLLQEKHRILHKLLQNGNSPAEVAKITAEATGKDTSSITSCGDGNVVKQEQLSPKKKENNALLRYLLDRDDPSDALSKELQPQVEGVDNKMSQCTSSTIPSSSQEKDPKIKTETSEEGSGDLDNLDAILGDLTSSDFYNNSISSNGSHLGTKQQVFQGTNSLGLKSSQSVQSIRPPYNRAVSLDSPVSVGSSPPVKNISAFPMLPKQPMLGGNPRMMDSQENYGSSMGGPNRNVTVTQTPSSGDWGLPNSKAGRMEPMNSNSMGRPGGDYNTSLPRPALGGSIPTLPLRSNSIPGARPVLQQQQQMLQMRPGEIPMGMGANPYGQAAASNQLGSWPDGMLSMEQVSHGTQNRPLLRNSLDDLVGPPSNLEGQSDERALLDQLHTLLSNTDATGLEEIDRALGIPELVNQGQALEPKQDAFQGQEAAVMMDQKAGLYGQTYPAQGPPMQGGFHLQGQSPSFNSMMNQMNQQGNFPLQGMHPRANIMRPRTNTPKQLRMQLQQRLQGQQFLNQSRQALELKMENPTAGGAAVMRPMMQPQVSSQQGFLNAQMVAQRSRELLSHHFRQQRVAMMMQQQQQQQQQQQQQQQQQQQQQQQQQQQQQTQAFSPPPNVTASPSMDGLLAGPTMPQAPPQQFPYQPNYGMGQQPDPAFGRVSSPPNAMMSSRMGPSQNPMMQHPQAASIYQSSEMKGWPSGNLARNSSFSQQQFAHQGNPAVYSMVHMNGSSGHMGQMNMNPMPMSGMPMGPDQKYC
For orientation: inhibition means the drop in the measured response relative to a control, in per cent. Regarding `Cc1cc(C(=O)CN2C(=O)c3ccccc3S2(=O)=O)c(C)n1C(C)C`, the inhibition is 31.4% (inactive).
The value for `O=C(CCCN1C(=O)/C(=C/c2ccccc2Cl)SC1=S)NNC(=O)c1ccncc1` was 14.7% (inactive); that for `Cc1ccc2nc(C(F)(F)F)c(C#N)c(N)c2c1` was 48.2% (active); that for `CCCC(=O)N1CCN(c2ccc(NC(=O)c3cc4ccccc4o3)cc2Cl)CC1` was -3.22% (inactive).
Then `O=C(CCCN1C(=O)/C(=C/c2ccccc2Cl)SC1=S)NNC(=O)c1ccc(Cl)cc1Cl`, with 55% (active).
Take `c1cc2c(cc1C1=NNC(=NC3CC3)SC1)OCCO2`: the inhibition was 52.8% (active).
The value for `O=C1C=CC(=C(c2ccc(O)cc2)c2ccc(O)cc2)C=C1` was 71.2% (active); that for `CC1=C(C(=O)OCc2ccc3c(c2)OCO3)C(c2ccc(Cl)cc2)NC(=O)N1` (stereo not given) was 86% (active).
Then `COc1ccc(-c2cc3nc(C)n(N)c(=O)c3s2)cc1`, with 57.6% (active).
Then `COc1ccc(-c2cc(=O)oc3c(C)c(O)ccc23)cc1`, with 49.4% (active); and `O=C(CCl)N(C1CCCC1)C1CCS(=O)(=O)C1` (stereo not given), with 71.6% (active); and `O=[N+]([O-])c1ccc2ncnc(N3CCN(Cc4ccc5c(c4)OCO5)CC3)c2c1`, with 74.2% (active).
Take `CCOc1ccc(/C=C2\SC(=S)N(CCC(=O)O)C2=O)cc1`: the inhibition is 29% (inactive).
The value for `CCCN(CC(=O)Nc1ccccc1C)C(=O)CCl` was 74.9% (active).
The value for `Cc1nn(C(C)(C)C)c(C)c1/C=N/OC(=O)Nc1ccc(Cl)c(Cl)c1` was 20.2% (inactive); that for `C=CCN(CC=C)c1ncnc2[nH]ncc12` was 71.4% (active).
Then `CC(=O)c1ccc(-n2c(C)c(C(C)=O)c3cc(O)ccc32)cc1`, with 63% (active).
As for `Nc1ncc([N+](=O)[O-])c(N2CCCCCC2)n1`, the inhibition is 76.5% (active).
As for `COCC(C)n1c(C)cc(C(=O)COC(=O)c2cccn2C)c1C` (stereo not given), the inhibition was 9.47% (inactive).
The value for `NC(=O)c1sc2nc3c(c(-c4cccs4)c2c1N)CCCCC3` was 83.3% (active).
The value for `COc1ccc(-c2cncnc2-c2ccc(OC)cc2O)cc1` was 58.9% (active); that for `COc1ccc2ncn(-c3ccccc3)c2c1` was 49.2% (active).
As for `Cc1[nH]nc2ncc(C(=O)c3ccccc3O)cc12`, the inhibition was 73.3% (active).
Then `Cc1c([N+](=O)[O-])c2ccc(O)cc2n1-c1ccccc1`, with 53.5% (active).
As for `CC1(Cc2cccc(F)c2)C(=O)Nc2ccc(-c3cccnc3)cc21` (stereo not given), the inhibition is 66.8% (active).
The value for `O=C(NC1CCCCC1)C(c1cccnc1)N(C(=O)CCl)c1cccc(Cl)c1` (stereo not given) was 61.6% (active); that for `Cc1ccc(S(=O)(=O)c2ccc([N+](=O)[O-])cn2)cc1` was 25.7% (inactive).
For `CCn1c2ccccc2c2cnc(N=CN(C)C)c(C#N)c21`, the inhibition was 32% (inactive).
Then `COc1ccc(Nc2ccnc3ccccc23)cc1`, with 41.8% (inactive); and `COc1ccc(C2=Nn3c(nnc3-c3ccncc3)SC2)cc1`, with 65.2% (active); and `COc1ccc(-n2c(C)c(C(C)=O)c3cc(O)ccc32)cc1`, with 76.1% (active).
Then `Cc1ccc(OCC(=O)c2cc(C)n(Cc3cccs3)c2C)c([N+](=O)[O-])n1`, with 21% (inactive).
On to `O=C(CCl)N1N=C(c2ccco2)CC1c1ccco1` (stereo not given), for which the inhibition was 59.1% (active).
For the compound `CC1(C)Cc2c(ccc3ccccc23)C(=O)N1`, the inhibition is 55.7% (active).
The value for `OCCCNc1ncnc2scc(-c3ccc(Cl)cc3)c12` was 62.6% (active); that for `Cc1ccccc1C(=O)N1CCN(c2ccc(NC(=O)c3ccc4c(c3)OCCO4)cc2)CC1` was 25.7% (inactive).
Then `C=C1C(=O)[C@@]23[C@H](O)C[C@@H]4C(C)(C)CC[C@H](O)[C@@]4(C)[C@@H]2CC[C@@H]1[C@H]3O`, with 28.5% (inactive).
The value for `N#CC(C#N)c1ccnc2ccccc12` was 66.9% (active); that for `CCCCN(c1ccccc1)c1ncnc(N)c1[N+](=O)[O-]` was 72.2% (active); that for `CCOC(=O)c1cccc2c1-c1ccccc1/C2=N/O` was 39.8% (inactive).
